Assay outcomes deposited in PubChem BioAssay by several laboratories.
Hits are enriched below; roughly 32% of the tested compounds scored in any of these assays.
CYP2C19 inh = inhibitors of human CYP2C19 | P33261 | CYP2C19 Supersomes, luciferin-H EGE luminescence, 30 min | inhibition, % at 5 µM | 96,000 tested, 21% active;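 active means CYP2C19 inhibition above a set limit at 5 µM in the primary screen, cut at about 50% in these data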
Target sequence (P33261 whole entry, looked up): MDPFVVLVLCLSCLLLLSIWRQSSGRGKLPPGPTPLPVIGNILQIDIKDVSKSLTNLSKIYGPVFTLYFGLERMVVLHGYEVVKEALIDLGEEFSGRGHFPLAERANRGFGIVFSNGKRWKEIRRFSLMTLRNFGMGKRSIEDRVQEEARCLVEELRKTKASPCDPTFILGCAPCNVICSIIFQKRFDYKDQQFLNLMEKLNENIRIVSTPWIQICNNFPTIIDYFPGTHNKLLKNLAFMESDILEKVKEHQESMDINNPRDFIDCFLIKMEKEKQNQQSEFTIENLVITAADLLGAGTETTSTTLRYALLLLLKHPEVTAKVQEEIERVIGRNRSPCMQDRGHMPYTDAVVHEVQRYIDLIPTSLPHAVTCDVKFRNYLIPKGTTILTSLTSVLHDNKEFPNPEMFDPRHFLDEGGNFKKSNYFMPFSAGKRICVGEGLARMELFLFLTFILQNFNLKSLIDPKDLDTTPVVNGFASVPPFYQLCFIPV
CYP2C19 activ = cytochrome P450 2C19 (human) activation; P33261; 96,000 tested, under 10 active; recombinant CYP2C19, luciferin-H EGE luminescence; hits give high values; 0 = fully inhibited enzyme, 1 = untreated enzyme; activation factor at 5 µM;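 active means activation factor of at least 2 at 5 µM in the primary screen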
CYP2C9 inhib = human CYP2C9 inhibition; 96,000 tested, 20% active; CYP2C9 Supersomes, luciferin-H conversion, luminescence; inhibition, % at 5 µM; P11712; AID 777;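 active means blocking of liver enzyme CYP2C9 beyond about 50% at 5 µM, limit read from the data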
CYP2C9 act = CYP2C9 (human) activation. P11712. 96,000 tested, 1.4% active. activation factor at 5 µM. recombinant CYP2C9, luciferin-H conversion, luminescence; hits give high values; factor 1 = untreated enzyme, 0 = blocked;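 active means activation factor of 2 or more for CYP2C9 at a 5 µM dose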
PostGolgi yeast = growth inhibition of a yeast mutant, post-Golgi transport screen. post-Golgi transport phenotypic cell assay. inhibition, % at 10 µM. 98,000 tested, 0.9% active. AID 739;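 further: yeast cells grown in 1536-well plates; yeast grown about 18 h at 30C before absorbance read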
PostGolgi ctrl = yeast control strain growth, post-Golgi counter-screen | efflux-deficient yeast background strain, growth absorbance A615, 16 h | inhibition, % at 10 µM | 98,000 tested, 5% active
Hits are given with their value; – = inactive; · = no result given. Unless noted, no stated cut-off is given here; in the data, active means inhibition above about 30%; inactive means the rest.

SMILES | CYP2C19 inh | CYP2C19 activ | CYP2C9 inhib | CYP2C9 act | PostGolgi yeast | PostGolgi ctrl
CCOC(=O)/C=C1\SCC(=O)N1Cc1ccc(Br)cc1 | · | · | · | · | – | –
CC(/C(O)=C(\C#N)c1nc2ccccc2n1C)N1C(=O)c2ccccc2C1=O (stereo not given) | – | – | – | – | – | –
CCn1c(SCc2ccc(C(=O)OC)o2)nnc1-c1c[nH]c2ccccc12 | 98 | – | 83 | – | – | –
CCOC(=O)Cc1ccc(NC(=O)c2ccc(C(C)(C)C)cc2)cc1 | – | – | – | – | – | –
CCOC(=O)CSc1nc(C)c2ccccc2n1 | – | – | – | – | – | –
COc1cc(C2CC(=O)N3CN(Cc4ccco4)CSC3=C2C#N)ccc1OCc1ccccc1 (stereo not given) | – | – | 83 | – | – | –
COc1ccc(Cc2nc(C(=O)Nc3ccc(F)cc3)cs2)cc1 | 89 | – | 87 | – | – | –
Cc1ccc(N(C=NC#N)CC(=O)N2CCN(c3ccccc3)CC2)cc1 | – | – | – | – | – | –
COc1ccc(N2CCN(Cc3nc4c(c(=O)n(C)c(=O)n4C)n3C(C)C(C)=O)CC2)cc1 (stereo not given) | – | – | – | – | – | –
Cc1ccc(-c2cc(C(F)(F)F)n3nc(C(=O)NCCCn4ccnc4)cc3n2)cc1C | 88 | – | 80 | – | – | –
Cc1cnn(C(=S)NCCc2ccccc2)c1 | 84 | – | – | – | – | –
CCn1c(=O)cc(SCC(=O)N(C)Cc2ccccc2)c2ccccc21 | 55.5 | – | – | 2 | – | –
Cc1cccc(C)c1OCC(=O)Nn1c(COc2ccccc2)nc2ccccc2c1=O | – | – | 76.1 | – | – | –
COCCn1nnnc1C(C(C)C)N(Cc1cccnc1)Cc1ccccc1Cl (stereo not given) | 95 | – | – | – | – | 38
O=C(CSc1nnc2c3c4c(sc3ncn12)CCCC4)NCc1ccco1 | – | – | – | – | – | –
CCC(=O)N(CCc1ccccc1)Cc1cc2cc3c(cc2[nH]c1=O)OCO3 | – | – | – | – | – | –
CCOC(=O)CSc1nc(C)cc(C)c1C#N | – | – | – | – | – | –
O=C1CN(C(=O)COC(=O)c2ccccc2NC(=O)c2ccco2)c2ccccc2N1 | – | – | 75.7 | – | – | –
CCOC(=O)c1cc(C#N)c(SCC(=O)c2cc(C#N)c(SC)nc2C)[nH]c1=O | – | – | 74 | – | – | –
COc1ccc(Cl)cc1N1C(=O)C2CCCN2C1c1sccc1C (stereo not given) | – | – | – | – | – | –
COc1ccc(C2N(c3ccc(Cl)cc3)C(=O)C3CCCN32)cc1 (stereo not given) | 52 | – | – | – | – | –
CCOC(=O)N1CCN(C2=NC3(CCCCC3)C(C#N)C(=O)N2)CC1 (stereo not given) | – | – | – | – | – | –
Cc1onc(-c2ccccc2)c1C(=O)NCC1CCN(C(=O)c2c(-c3ccccc3)noc2C)CC1 | – | – | – | – | – | –
Cc1c(C#N)c2ccccc2n1CC(=O)NCc1cccnc1 | 71 | – | 54 | – | – | –
Nc1cc2c(cc1C(=O)c1ccc(Cl)cc1)OCCO2 | 61 | – | 70 | – | – | –
SMILES | CYP2C19 inh | CYP2C19 activ | CYP2C9 inhib | CYP2C9 act | PostGolgi yeast | PostGolgi ctrl
CCOc1ccc(N2CC(=O)Nc3ccccc3NCC2=O)cc1 | – | – | – | – | – | –
CCC(=O)Nc1ccc(S(=O)(=O)Nc2cccc(C)c2)cc1OC | 71 | – | – | – | – | –
CCCCC(C(=O)NC1CCCC1)N(Cc1ccco1)C(=O)Cn1nnc(-c2ccc(F)cc2)n1 (stereo not given) | 92 | – | 92 | – | – | –
Cc1cccc(N(CC(=O)N2CCOCC2)S(C)(=O)=O)c1C | – | – | – | – | – | –
CCOC(=O)c1nn(-c2ccc(F)cc2)c(-c2ccccc2)c1C(=O)c1ccccc1 | – | – | – | – | – | –
Cc1ccc(C)c(N2CCN(S(=O)(=O)c3ccc4[nH]c(=O)c(=O)[nH]c4c3)CC2)c1 | – | – | 66 | – | – | –
c1ccc(-n2ncc3c(NCCN4CCCCC4)ncnc32)cc1 | – | – | – | – | – | –
CCOC(=O)C1CN(S(=O)(=O)c2ccccc2)CCN1S(=O)(=O)c1ccccc1 (stereo not given) | 94.5 | – | 70.1 | – | – | –
COc1ccc(C2C(C(=O)c3ccco3)=C(O)C(=O)N2CCc2ccccc2)cc1OC (stereo not given) | – | – | – | – | – | –
COc1cccc(Sc2ccccc2CN(C)C)c1 | 71.8 | – | – | – | – | –
COc1ccc(O)c(-c2c(-c3ccc(Cl)cc3)n[nH]c2C)c1 | 99 | – | 72 | – | – | –
CNC(=O)C(Sc1nc(C)nc2c1oc1ccccc12)C(C)=O (stereo not given) | 55 | – | 61 | – | – | –
CC(=O)Nc1nnc(SCC(=O)NC(C)(C)C)s1 | – | – | – | – | – | 32
O=C1NCC(c2ccccc2)C1C(=O)N/N=C\c1ccc(-c2cccc(Cl)c2Cl)o1 (stereo not given) | – | – | 59 | – | – | –
O=C(c1ccc(CSCc2ccccc2F)o1)N1CCN(c2ccc(N3CCOCC3)nn2)CC1 | 60.5 | – | 50.4 | – | – | –
Clc1ccc2c(c1)CNc1c(ncnc1N1CCOCC1)O2 | 99.4 | – | 55.7 | – | – | –
O=c1c2ccccc2nc(SCc2ccccc2)n1Cc1ccco1 | – | – | – | – | – | –
CCOc1ccc2[nH]c(=O)c(CN(Cc3ccc(F)cc3)C(=O)c3ccco3)cc2c1 | – | – | – | – | – | –
CCCCOC(=O)CN1C(=O)c2ccc(C(=O)OCCCC)cc2C1=O | 88 | – | 70 | – | – | –
CCOC(=O)c1c(CN2CCCCC2)oc2ccc(O)cc12 | – | – | – | – | – | –
COc1ccc2cc3cc(C(=O)NCCN4CCc5ccccc5C4)oc3nc2c1 | – | – | – | – | – | 66
COc1ccc(-n2ncc3c(NCCCn4ccnc4)ncnc32)cc1 | · | · | · | · | – | –
CC(=O)Nc1cccc2c1OCCO2 | – | – | – | – | – | –
CCOC(=O)C1=C(C)Nc2ncnn2C1c1ccc(N(C)C)cc1 (stereo not given) | – | – | – | – | – | –
COc1ccc(C2=NN(CN3C(=O)C(=O)c4ccccc43)C(c3ccc(C)cc3)C2)cc1 (stereo not given) | 51 | – | 76 | – | – | –
O=C(NCC1CCCO1)c1ccc2c(=O)n(Cc3ccco3)c(SCC(=O)N3CCCC3)nc2c1 (stereo not given) | – | – | – | – | – | –
c1csc(-c2csc(-c3cccs3)n2)c1 | – | – | – | – | – | –
O=C(Cn1nc(-c2ccc(F)cc2)ccc1=O)Nc1ccc(C(=O)NC2CC2)cc1 | – | – | – | – | – | –
CCn1ncc(C2=NOC(C(=O)NCc3ccc(Cl)cc3)C2)c1C (stereo not given) | 66 | – | 50 | – | – | –
COc1cccc(-c2nnc(SCC(=O)Nc3ccc4c(c3)OCCO4)n2Cc2ccco2)c1 | – | – | 58 | – | – | –
